# ARNT-TACC3 inh = disrupts binding between human ARNT and TACC3; inhibition, % at 9.99 µM; AID 623870; 0.66% of 390,000 active; AlphaScreen His-ARNT PAS-B/GST-TACC3 binding, luminescence; TACC3 fragment carries E629A point mutation;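 active = mean inhibition of replicates at least 50% and at least half of replicates each reaching 50%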;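 note: 0% = complete ARNT plus TACC3 wells and 100% = ARNT alone without TACC3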
# sPLA2-III inh = Blocks human group III sPLA2 activity. inhibition, % at 12.2 µM. QFRET BODIPY PC-A2 liposome hydrolysis, fluorescence. Q9NZ20. 0.56% of 370,000 active. AID 743126;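 active = inhibition above mean plus 3 SD of compounds lying within the high and low control bounds, cut at about 19% in these data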;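 note: 0% = median of test compound wells and 100% = no enzyme DMSO wells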
# Target sequence (Q9NZ20 whole entry, looked up): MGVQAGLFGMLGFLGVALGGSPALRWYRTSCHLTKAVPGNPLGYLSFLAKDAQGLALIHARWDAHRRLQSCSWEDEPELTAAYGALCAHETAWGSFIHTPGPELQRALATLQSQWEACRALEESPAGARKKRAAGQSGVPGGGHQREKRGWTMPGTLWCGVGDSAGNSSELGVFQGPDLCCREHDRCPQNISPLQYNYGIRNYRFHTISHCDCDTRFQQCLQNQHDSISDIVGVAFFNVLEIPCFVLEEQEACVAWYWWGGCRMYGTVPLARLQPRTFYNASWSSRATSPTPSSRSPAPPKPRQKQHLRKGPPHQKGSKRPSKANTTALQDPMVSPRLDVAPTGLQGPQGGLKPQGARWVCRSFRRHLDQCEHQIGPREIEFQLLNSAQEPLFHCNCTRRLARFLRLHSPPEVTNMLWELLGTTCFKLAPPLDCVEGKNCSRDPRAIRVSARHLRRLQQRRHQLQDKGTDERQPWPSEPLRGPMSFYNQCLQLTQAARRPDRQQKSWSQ
# DAGLB inh = diacylglycerol lipase beta (human) inhibition. AID 504411. HEK293T DAGLB membrane lysate, EnzChek fluorogenic substrate. 0.059% of 340,000 active. Q8NCG7. inhibition, % at 5.17 µM; in the data active = inhibition above about 34%;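 note: 0% = enzyme with vehicle and 100% = wells lacking enzyme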
# NadD block = inhibitors of Staphylococcus aureus NadD; purified NadD enzyme, colorimetric absorbance read-out; inhibition, % at 20 µM; 0.78% of 360,000 active; in the data active = inhibition above about 26%
# Neddylation inh = inhibitors of human cullin neddylation; TR-FRET cullin neddylation, biochemical; inhibition, % at 25 µM; 0.58% of 360,000 active; in the data active = inhibition above about 36%
# hGIII sPLA2 conf = human GIII-sPLA2 inhibition, confirmation. shares compounds with sPLA2-III inh. recombinant hGIII-sPLA2, BODIPY PC-A2 QFRET fluorescence. inhibition, % at 12.2 µM. 34% of 2,000 active. AID 743280;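 active = mean inhibition across triplicates above the hit cutoff set in the earlier primary screen, cut at about 19% in these data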;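 note: 0% = enzyme with DMSO and 100% = DMSO wells lacking enzyme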
# BODIPY interf = optically interferes with 535nm fluorescence in sPLA2 counter-screen; BODIPY FL product fluorescence interference, QFRET; inhibition, % at 12.2 µM; 8.5% of 2,000 active; shares compounds with sPLA2-III inh;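 active = average inhibition above the solvent-only control mean plus 3 SD, cut at about 6% in these data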;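 note: 0% = DMSO with substrate plus product and 100% = DMSO with substrate alone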
# BODIPY interf DR = counter-screen for HGIII-sPLA2 inhibitors: 535nm fluorescence interference, dose response | BODIPY FL product fluorescence interference, cell-free | 240 tested, under 10 active | AID 743455 | IC50, µM | shares compounds with sPLA2-III inh;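 active = IC50 at or below 10 µM; inactive = IC50 above 10 µM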
# * = called active by the depositor; x = no result shown. Shown are actives, neighbours in structure and some others; about 2% of the full set was active somewhere.
SMILES,ARNT-TACC3 inh,sPLA2-III inh,DAGLB inh,NadD block,Neddylation inh,hGIII sPLA2 conf,BODIPY interf,others
c1ccc(-c2nnc(-c3ccccn3)nc2NC2CCCCC2)cc1,x,-4,8,14,-9,x,x,
O=S(=O)(O)c1nc2ccccc2n1Cc1ccccc1,x,20*,1,1,6,1,-3,
O=c1[nH]c2ccccc2n2c(C(F)(F)F)nnc12,-2,20*,-4,-2,36,3,-8,
CCC(=O)N(C)C[C@H]1Oc2cc(-c3ccncc3)ccc2S(=O)(=O)N([C@H](C)CO)C[C@@H]1C,-3,x,x,x,x,x,x,
O=c1c(-c2n[nH]c(=S)n2-c2ccccc2)cccn1Cc1cccc(Cl)c1,-7,22*,-6,-3,1,22*,-1,
CC(C)c1ccc(C2NC(=S)NC3=C2C(=O)CCC3)cc1 (configuration not stated),3,24*,1,4,-46,18,-3,
S=C1NC2(CCCCC2)Cc2ccccc21,4,21*,-1,2,0,14,-2,
O=C(C[n+]1ccc(/C=N/O)cc1)N1CCCCC1,4,22*,-2,-2,-25,-4,-3,
CCS(=O)(=O)N1CCCCN2[C@@H](CO)[C@H](c3ccc(C#Cc4ccccc4OC)cc3)[C@@H]2C1,7,x,x,x,x,x,x,
CC(C)CCNC(=O)c1ccc(Cn2c(=S)[nH]c3ccccc3c2=O)cc1,-5,21*,1,8,-23,20*,-11,
O=C1NC(=S)N/C1=C\c1cccc([N+](=O)[O-])c1,1,20*,2,2,-21,-2,-3,
CO[C@@H]1CN(C)C(=O)c2ccc(NS(C)(=O)=O)cc2OC[C@H](C)N(C(=O)NC(C)C)C[C@@H]1C,0,x,x,x,x,x,x,
Cc1cccc(NC(=O)c2ccc(NC(=O)c3ccccc3Br)cc2)c1,x,-1,-1,1,1,x,x,
CCCC#Cc1ccc2c(c1)O[C@@H](CN(C)C(=O)CC1CC1)[C@H](C)CN([C@H](C)CO)S2(=O)=O,-1,x,x,x,x,x,x,
CCCN(CCC)C(=O)C[n+]1cccc(/C=N/O)c1,-6,20*,1,2,-1,5,-5,
Nc1nc(C(F)(F)F)cc(=O)[nH]1,0,3,-3,0,10,x,x,
CCN1CCN(C(c2cccs2)C(C)NC(=S)NC2CCCCC2)CC1 (configuration not stated),3,12,5,0,-3,x,x,
S=c1[nH]nc(Cc2ccccc2)n1-c1ccc(Cl)cc1,-5,20*,2,0,0,21*,2,
C[C@H](CO)N1C[C@H](C)[C@@H](CN(C)Cc2cncnc2)Oc2ncc(-c3ccc(F)cc3)cc2C1=O,-7,x,x,x,x,x,x,
O=C(CSC(=S)N1CCCCC1)Nc1ncc2c(n1)CCCC2=O,-4,22*,1,1,2,2,-7,
CCCCC(=O)NNC(=O)c1c(O)c2ccccc2[nH]c1=O,6,7,3,-1,8,x,x,
CN(C)c1ccc(NC(=O)/C=C/c2c(Cl)cccc2Cl)cc1,-4,31*,7,6,-6,18,8.4*,
Cn1ncc(Br)c1C(=O)N1CCOCC1,-3,20*,-3,0,5,-6,-1,
C[C@@H]1CN([C@H](C)CO)S(=O)(=O)c2ccc(C#CCN(C)C)cc2O[C@H]1CN(C)Cc1ccccc1F,15,x,x,x,x,x,x,
O=C(CSc1nc(-c2ccccc2)cc(C(F)(F)F)n1)N1CCOCC1,-24,-1,-2,-5,-5,x,x,
SMILES,ARNT-TACC3 inh,sPLA2-III inh,DAGLB inh,NadD block,Neddylation inh,hGIII sPLA2 conf,BODIPY interf,others
CCOC(=O)CNc1ncc([N+](=O)[O-])cc1C#N,x,22*,2,4,-20,-3,-8,
O=C(OC[C@@H]1CCCN2CCCC[C@H]12)c1cc2ccccc2oc1=O,2,20*,-2,-2,5,2,-7,
C=CCN1C(=O)/C(=C2/Sc3ccc(OC)cc3N2C)SC1=NCc1ccccc1,5,-2,1,11,-213,x,x,
O=C(Cc1ccccc1)N1C[C@H]2[C@@H](c3ccccc31)[C@H](CO)N2C(=O)c1cccc(F)c1,2,x,x,x,x,x,x,
CC(=O)N(C)C[C@@H]1Oc2cc(-c3ccccc3)ccc2S(=O)(=O)N([C@H](C)CO)C[C@@H]1C,-13,x,x,x,x,x,x,
O=C(NCC[C@@H]1CC[C@@H](NS(=O)(=O)c2cccc(F)c2)[C@@H](CO)O1)Nc1cc(F)ccc1F,8,x,x,x,x,x,x,
O=C(NCCc1ccccn1)c1ccc(OC(F)F)cc1,-6,1,0,3,-2,x,x,
CC(C)(C)NC(=S)NNC(=O)c1ccncc1,1,23*,0,4,2,7,-5,
O=C(O)c1cc(N=Nc2c(O)ccc3ccccc23)cc(C(=O)O)c1,x,5,3,10,-132,x,x,
C[C@H]1CN([C@@H](C)CO)S(=O)(=O)c2ccc(C3=CCCC3)cc2O[C@@H]1CN(C)C(=O)c1ccccn1,0,x,x,x,x,x,x,
O=C(N/N=C/c1c(O)ccc2ccccc12)c1cccc(C(F)(F)F)c1,-23,43*,-4,16,25,-11,-5,
C[C@@H]1CCCCO[C@H](CN(C)C(=O)Nc2ccccc2)[C@H](C)CN([C@H](C)CO)C(=O)c2cc(NS(=O)(=O)c3cccs3)ccc2O1,1,x,x,x,x,x,x,
COc1ccc(O)c(/C=N/NC(=S)Nc2cccnc2)c1,67*,20*,1,-5,x,27*,5,
COc1cccc(OCC(=O)NNC(=O)c2ccc3ccccc3c2O)c1,-3,36*,7,-4,x,33*,3,BODIPY interf DR=>122
Cc1ccc(OCC(=O)Nc2ccc(CN3CCOCC3)cc2)cc1C,-1,2,-3,-7,10,x,x,
Cc1[nH]c2ccccc2c1/C=N/NC(N)=S,22,21*,3,1,-13,17,1,
Nc1[nH]n(-c2ccccc2)c(=O)c1N=Nc1ccccc1,14,23*,19,-9,-40,33*,6.3*,
c1ccc(CNc2nc(-c3ccccc3)nc3ccccc23)cc1,-9,-20,-3,-2,-16,x,x,
C[C@H](CO)N1C[C@H](C)[C@@H](CN(C)C(=O)Nc2ccccc2)OCCCC[C@H](C)Oc2ccc(NS(C)(=O)=O)cc2C1=O,-4,x,x,x,x,x,x,
O=C(NC1CCCC1)N1CCCCN2[C@H](CO)[C@H](c3ccc(/C=C/c4ccccc4)cc3)[C@@H]2C1,4,x,x,x,x,x,x,
